From the emibetuzumab library of Makowski et al. (2022)
The other results are listed elsewhere or left out. The true hit rate is not given.

B1: VH:VL chains; a variant is named by its letters at X, in order (parent)
chain 1: QVQLVQSGAEVKKPGASVKVSCKASGYTFTDYXMHWVRQAPGQGLEWMGXVNPNXXXTTYNQKFEGRVTMTTDTSTSTAYMELRSLRSDDTAVYYCARXNXLDXWGQGTTVTVSS
chain 2: DIQMTQSPSSLSASVGDRVTITCSVSSSVSSIYLHWYQQKPGKAPKLLIYSTSNLASGVPSRFSGSGSGTDFTLTISSLQPEDFATYYCQVYSGYPLTFGGGTKVEIK

Variants of: B1
Assay: yeast display scFab, FACS + sequencing
Settings: with MET
Outline: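 Heavy-chain CDR mutant scFab yeast surface library, enriched by two magnetic rounds on HGFR-Fc-coated Protein A beads and then by FACS. Cells were labelled with 1 nM HGFR-Fc in PBSB with 1% milk and anti-Myc for 3 h at room temperature, and the top 50% antigen-positive cells were gated. Round-3 sorted and input populations were deep sequenced in two replicates. Antigen binding call: positive if a sequence occurred in both antigen-positive samples, negative if it occurred only in input.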

Variant	antigen binding call
SEEGTDWD	no binding
VATGDDVD	no binding
FKTKNYAD	no binding
DKEGGDVV	no binding
FTGTGSGA	no binding
FRGESSGA	binds
FRGESAAA	binds
FRGESAGA	binds
FRGRDYGA	no binding
YAAGSDVY	no binding
DGGKNDGD	no binding
DGTGGAGA	no binding
DTGGDAGV	no binding
DATGGDVV	no binding
FTEEGDGV	no binding
YAEESSGV	no binding
YRAKSSGV	binds
YRAESSGV	binds
YRAGSSGV	binds
VAGAGDVV	no binding
FARKSFGS	no binding
YRRRGSVA	binds
YAKRGSWA	no binding

Variant	antigen binding call
YRKRGSSA	binds
YRRRGSSA	binds
DEGGTSLD	no binding
YKAEDVGD	no binding
YKAKGAAD	binds
YKAGDAGD	binds
YKAKGAGD	binds
YKGKGDAD	no binding
VTAGDAGD	no binding
VEAGDAGD	no binding
YKARGAAD	binds
FAEGDDVV	no binding
ARAAGDWV	no binding
FRKAAVAV	no binding
ARAKTSWV	no binding
FTTGGSAV chain 1 M48I	no binding
FRGRGSLV	binds
ARAGGSVV	binds
FRKRGSAV	binds
AEERDSVV	no binding
ARARGSWV	binds
AEAGDAVV	no binding
SEARSYLV	no binding

Variant	antigen binding call
SEARSDVD	no binding
FRARGSWV	binds
FRGRGSWV	binds
FRGRGSVV	binds
FTKAASWV	no binding
FRGRDVAV	no binding
FRGRGSAV	binds
DAGTGAGD	no binding
SETTDDAV	no binding
SEARSSLV	no binding
FRRGGASA	binds
YRRKGSSA	binds
FARGGYVA	no binding
YAEESSSA	no binding
YRRGSSSA	binds
YRRGDSSA	binds
DRRGDSSA	no binding
DRREDSSA	no binding
VAAKSAAA chain 1 R38K	no binding
ATGGDDWF	no binding
VEGGGDWS	no binding
SEARNAGD	no binding
VKGRADWA	no binding

Variant	antigen binding call
VTGGSDVY	no binding
YRRGGSSA	binds
FATEGASA	binds
FRGRDFSA	no binding
FRGKDASA	binds
YRRGGASA	binds
DARGGSSA	no binding
FAEGDDSA	no binding
FAGGGDGA	no binding
FEETDASA	no binding
STGGDDVY	no binding
VAGTGDWD	no binding
DTGKDAGD	no binding
SETGGDVA	no binding
SEARSAVS	no binding
SEEASSSA	no binding
YRRRDSSA	binds
YTGTSSSA	no binding
DRGRDSSA	no binding
YRRGGSVA	binds
VTGGDDVY	no binding
YTGGDDVV	no binding
YEGGGSSA	no binding

Variant	antigen binding call
FRGGGSSA	binds
FRGRGSSA	binds
FKGEGSSA	no binding
DTGRADWA	no binding
DTREGDVD	no binding
YKRGDSSS	binds
YKRGDDSS	no binding
YKRGDASS	binds
DGRGDALS	no binding
VGTKGDAA	no binding
DEGGGSSA	no binding
FRGGGSAA	binds
FRGTGSWA	no binding
FRGGGSWA	binds
FRTGGAVA	binds
DATGGAVA	no binding
FRGRDDWA	no binding
FRGGGAVA	binds
STGTSDVF	no binding
DAKEGDGV	no binding
DRGGSSAA	no binding
FRTRDSSS	binds
FAEGASSS	no binding

Variant	antigen binding call
FRGGSSAA	binds
FRTRDSAA	binds
AARADSLS	no binding
FRGRDAVD	binds
FRGRDYGD	no binding
FRGRDFAD	no binding
FRGRDYGF	no binding
FRGRDSSF	binds
DRGRDDVF	no binding
FRGRDDVF	no binding
FRGRDAVF	binds
FRGRAAVD	binds
SAEKDDGS	no binding
DARGGAGA	no binding
VGEKGDGV	no binding
SEKEGDAA	no binding
YRGKGFVA	binds
FRGRGFVA	no binding
SRGRGFVA	no binding
YRGRGFVA	binds
YRGRGFLV	binds
YRGKGFVV	binds
